Compound activity: PubChem, The Scripps Research Institute Molecular Screening Center
The list is not random: actives were taken first. Their share in the collection is about 2.9%.
proKLK7 act – proKLK7 (human) activation, primary screen; P49862; purified proKLK7, EDANS-DABCYL substrate fluorescence; 100% is mature enzyme control, 0% vehicle; activation, % at 7 µM; 370,000 tested, 0.9% active; AID 652039;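 active = activation above the mean of all tested compounds plus 3 SD, computed per campaign excluding outliers beyond control limits, cut at about 13% in these data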
ADAM10 inh – ADAM10 inhibition, QFRET primary screen; O14672; recombinant ADAM10, EDANS/DABCYL FRET peptide cleavage, 3 h; inhibition, % at 7 µM; 370,000 tested, 0.62% active; AID 720582;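 active = inhibition above a per-campaign cutoff equal to the mean of compounds falling between control-based bounds plus 3 SD, cut at about 20% in these data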;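 also: 0% = DMSO wells while the 100% control is not disclosed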
PLCg1 inh – blocks human PLC-gamma1 enzyme activity; inhibition, % at 12.2 µM; purified PLC-gamma1, fluorogenic substrate, fluorescence; 370,000 tested, 0.84% active; P19174; AID 720700; in the data active = inhibition above about 9.5%
PLCb3 inh – PLC-beta3 (human) inhibition, primary screen; Q01970; Purified PLC-beta3, fluorogenic substrate, fluorescence; 370,000 tested, 0.18% active; inhibition, % at 12.2 µM; in the data active = inhibition above about 11%;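 also: 0% = median of compound wells on plate and 100% = full blocker control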
ADAM17 inh – inhibits human ADAM17; P78536; recombinant ADAM17, EDANS/DABCYL FRET peptide cleavage; inhibition, % at 6.95 µM; 370,000 tested, 0.83% active;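 active = inhibition above the mean of compounds lying between control limits plus 3 SD, set per campaign, cut at about 8.5% in these data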;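 also: 0% = DMSO-only wells as the low control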
Target sequence (P78536 215-824 limits assumed): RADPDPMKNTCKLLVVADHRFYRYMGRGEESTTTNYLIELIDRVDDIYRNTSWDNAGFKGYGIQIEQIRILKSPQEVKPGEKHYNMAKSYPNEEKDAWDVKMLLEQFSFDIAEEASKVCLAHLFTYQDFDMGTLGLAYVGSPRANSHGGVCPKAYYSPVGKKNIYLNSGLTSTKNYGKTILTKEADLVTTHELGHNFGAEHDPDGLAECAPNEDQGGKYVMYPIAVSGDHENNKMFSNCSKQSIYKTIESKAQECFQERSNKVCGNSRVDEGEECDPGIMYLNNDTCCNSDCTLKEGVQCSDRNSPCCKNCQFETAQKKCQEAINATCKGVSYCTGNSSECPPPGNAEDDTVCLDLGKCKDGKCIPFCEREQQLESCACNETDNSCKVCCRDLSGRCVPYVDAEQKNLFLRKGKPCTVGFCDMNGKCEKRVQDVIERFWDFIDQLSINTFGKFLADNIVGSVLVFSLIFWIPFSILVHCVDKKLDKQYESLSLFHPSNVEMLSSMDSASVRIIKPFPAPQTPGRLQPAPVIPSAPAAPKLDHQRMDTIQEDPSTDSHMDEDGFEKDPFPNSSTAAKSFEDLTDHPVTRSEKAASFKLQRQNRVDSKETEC
ADAM10 confirm – human ADAM10 inhibition, confirmation; shares compounds with ADAM10 inh; ADAM10 QFRET peptide cleavage, EDANS fluorescence; inhibition, % at 6.95 µM; 2,100 tested, 1% active; AID 743208;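 active = inhibition above about 20% chosen separately for each screening run, limit read from the data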;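 also: 0% = DMSO wells and 100% = marimastat wells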
ADAM17 counter – counter-screen for ADAM10 exosite inhibitors: inhibitors of human ADAM17 | shares compounds with ADAM10 inh | ADAM17 QFRET peptide cleavage, EDANS fluorescence | inhibition, % at 6.95 µM | 2,100 tested, 0.5% active;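 active = mean triplicate inhibition above the solvent-only control wells' mean plus 3 SD, cut at about 12% in these data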;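 also: 0% = DMSO wells and 100% = marimastat wells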
ADAM10 counter – inhibits human ADAM10 in ADAM17 exosite counter-screen | shares compounds with ADAM17 inh | recombinant ADAM10, EDANS/DABCYL FRET peptide cleavage, 3 h | inhibition, % at 6.95 µM | 2,900 tested, 47% active;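 active = mean inhibition over the triplicate runs exceeds the activity threshold set in the earlier primary screen, cut at about 20% in these data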;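 also: 0% = DMSO wells and 100% = marimastat wells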
ADAM17 confirm – confirmation of inhibitors of human ADAM17; 2,900 tested, 65% active; shares compounds with ADAM17 inh; recombinant ADAM17, EDANS/DABCYL QFRET peptide cleavage; inhibition, % at 6.95 µM;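 active = mean inhibition across replicates above the hit cutoff set in the primary screen, cut at about 8.5% in these data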;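 also: 0% = DMSO wells and 100% = marimastat wells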
* marks the source's active call; other numbers are inactive results.

`C#CCN(C[C@@H]1[C@@H](OC(=O)NCc2ccccc2F)[C@@H](OC(=O)NCc2ccccc2F)Cn2c(=O)ccc(=O)n21)S(=O)(=O)c1ccc(C)cc1` gave proKLK7 act 0.2, ADAM10 inh 24.4*, PLCg1 inh -1.7, PLCb3 inh -2.7, ADAM17 inh 9.4*, ADAM10 confirm 6.0, ADAM17 counter 0.7, ADAM10 counter 22.1* and ADAM17 confirm 11.7*.
For COC(=O)[C@]12C[C@H](CC(=O)NCCCCc3ccccc3)C(=O)N(CCC3=CCCCC3)C1=C[C@H](C(C)C)O[C@@H]2C1CC1 the results were proKLK7 act -0.1, ADAM10 inh 8.8, PLCg1 inh 3.4, PLCb3 inh 3.2 and ADAM17 inh 2.9.
Screening COc1ccc(Nc2nc(N)nc(CSC(=S)N3CCN(c4ccccc4)CC3)n2)cc1 returned proKLK7 act -1.0, ADAM10 inh 22.7*, PLCg1 inh 2.9, PLCb3 inh 3.5, ADAM17 inh 12.0*, ADAM10 confirm 6.9, ADAM17 counter 2.6, ADAM10 counter 26.2* and ADAM17 confirm 13.6*.
Screening NC(=O)c1nsc(C(=O)N(c2ccccc2)C(C(=O)NC2CCCC2)c2ccncc2)c1N (stereo not drawn) returned proKLK7 act 0.0, ADAM10 inh -49.2, PLCg1 inh -18.4, PLCb3 inh -29.5 and ADAM17 inh -17.8.
Screening C=CC[C@H](CC(=O)N[C@H](CO)Cc1ccccc1)C(=O)N[C@@H](COC(=O)[C@@H](CC=C)CC(=O)OC(C)(C)C)Cc1c[nH]c2ccccc12 returned proKLK7 act 0.4, ADAM10 inh 19.1, PLCg1 inh -0.3, PLCb3 inh 5.2 and ADAM17 inh 8.1.
CCN(CC)S(=O)(=O)c1ccc(S(=O)(=O)Nc2ccc3c(c2)oc2ccccc23)cc1 was read as proKLK7 act 0.6, ADAM10 inh 32.1*, PLCg1 inh 2.0, PLCb3 inh -0.5, ADAM17 inh 13.7*, ADAM10 confirm 8.8, ADAM17 counter 3.2, ADAM10 counter 47.4* and ADAM17 confirm 25.1*.
For CCn1cc([N+](=O)[O-])c(C(=O)N2N=C(c3cccc4ccccc34)CC2c2ccccc2O)n1 (stereo not drawn) the results were proKLK7 act -0.7, ADAM10 inh 23.0*, PLCg1 inh 3.1, PLCb3 inh 4.7, ADAM17 inh 9.3*, ADAM10 confirm 6.9, ADAM17 counter 1.8, ADAM10 counter 29.1* and ADAM17 confirm 16.9*.
CN(CC(=O)Nc1cccc(F)c1)C(=O)c1cccc(S(=O)(=O)N2CCN(c3ccc(F)cc3)CC2)c1 was read as proKLK7 act 0.0, ADAM10 inh 20.0*, PLCg1 inh 3.8, PLCb3 inh -3.5, ADAM17 inh 14.8*, ADAM10 confirm 3.2, ADAM17 counter 0.8, ADAM10 counter 22.7* and ADAM17 confirm 10.4*.
`COc1ccc(NC(=O)c2ccc3c(=O)n(-c4ccc(OC)cc4OC)c(=S)[nH]c3c2)cc1` gave proKLK7 act -0.4, ADAM10 inh 24.1*, PLCg1 inh 2.4, PLCb3 inh -3.5, ADAM17 inh 9.1*, ADAM10 confirm 3.6, ADAM17 counter 0.6, ADAM10 counter 18.1 and ADAM17 confirm 4.4.
Cc1cccc(NS(=O)(=O)c2ccc3[nH]c(=O)[nH]c3c2)c1C was read as proKLK7 act 0.3, ADAM10 inh -5.8, PLCg1 inh -0.6, PLCb3 inh -4.9 and ADAM17 inh -5.1.
For Cc1[nH]n(S(=O)(=O)c2ccccc2)c(=O)c1N=Nc1cccc(Cl)c1 the results were proKLK7 act 0.1, ADAM10 inh -9.7, PLCg1 inh -3.9, PLCb3 inh -10.0 and ADAM17 inh -3.3.
Screening O=C(c1ccc(Cl)cc1)N1CCC(O)(CSc2ccc(Cl)cc2Cl)CC1 returned proKLK7 act 0.6, ADAM10 inh 27.4*, PLCg1 inh 4.6, PLCb3 inh -2.2, ADAM17 inh 9.4*, ADAM10 confirm 3.8, ADAM17 counter 2.0, ADAM10 counter 27.1* and ADAM17 confirm 11.2*.
